Experimental data taken from PubChem BioAssay (NCATS).
Results filed as inconclusive are left out. The source made the active and inactive calls. Calls follow the shape of the dose curve; as a rule, active = well fitted inhibition curve with a large enough effect; inconclusive = small, poorly fitted or top-dose-only effect; inactive = flat fitted curve, though single readings scatter.

Tests used:
Assay in all cases: qHTS profiling for inhibitors of Plasmodium falciparum proliferation (AID 504749); also: nearly all actives have a fitted effect of over 60% in size
Conditions in all cases: P. falciparum in erythrocytes, SYBR Green DNA, 72 h; series mostly up to 28.7 µM
CP252 = tested on: CP252
Outline: (§1)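 Parasite proliferation within erythrocytes, 72 h exposure. Endpoint: SYBR Green I fluorescence after overnight lysis at room temperature. Controls: 0.29 uM artemisinin, DMSO.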

CP256 = tested on: CP256
Outline: as §1

CP260 = tested on: CP260
Outline: as §1

CP262 = tested on: CP262
Outline: as §1

CP265 = tested on: CP265
Outline: as §1

CP266 = tested on: CP266
Outline: as §1

CP268 = tested on: CP268
Outline: as §1

CP269 = tested on: CP269
Outline: as §1

CP286 = tested on: CP286
Outline: as §1

CP291 = tested on: CP291
Outline: as §1

CP297 = tested on: CP297
Outline: as §1

CP305 = tested on: CP305
Outline: as §1

CP315 = tested on: CP315
Outline: as §1

CP325 = tested on: CP325
Outline: as §1

CP329 = tested on: CP329
Outline: as §1

CP335 = tested on: CP335
Outline: as §1

DFO2036 = tested on: DFO2036
Outline: as §1

DIV14 = tested on: DIV14
Outline: as §1

DIV17 = tested on: DIV17
Outline: as §1

DIV30 = tested on: DIV30
Outline: as §1

Dd2 = tested on: Dd2
Outline: as §1

ECU = tested on: ECU
Outline: as §1

FAB9 = tested on: FAB9
Outline: as §1

GB4 = tested on: GB4
Outline: as §1

HB3 = tested on: HB3
Outline: as §1

ICS = tested on: ICS
Outline: as §1

JCK = tested on: JCK
Outline: as §1

N140 = tested on: N140
Outline: as §1

P93_24 = tested on: P93_24
Outline: as §1

P94_40 = tested on: P94_40
Outline: as §1

PAD = tested on: PAD
Outline: as §1

PC15 = tested on: PC15
Outline: as §1

PC26 = tested on: PC26
Outline: as §1

PC49 = tested on: PC49
Outline: as §1

SC27B = tested on: SC27B
Outline: as §1

TAB109 = tested on: TAB109
Outline: as §1

TAB113 = tested on: TAB113
Outline: as §1

TAB165 = tested on: TAB165
Outline: as §1

W2 = tested on: W2
Outline: as §1

Measured: Potency

C[N+]1([O-])[C@H]2CC[C@H]1CC(OC(=O)[C@@H](CO)c1ccccc1)C2 (some centres undefined)
inactive: all assays above
